Records with an inconclusive call do not appear. Active and inactive are the calls of the source. Unless noted, calls follow the shape of the dose curve; as a rule, active = well fitted curve in the direction sought with a large enough effect in the repeat runs; inconclusive = weak or mixed curves; inactive = no such curve, though single readings can be large; an effect the other way counts as inactive or inconclusive.
Tests used:
[1] = qHTS assay to identify small molecule antagonists of the thyroid receptor (TR) signaling pathway (AID 743065); also: series mostly up to about 70 µM; nearly all actives have a fitted effect of over 55% in size
In short: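 GH3.TRE-Luc rat pituitary cells carrying two TR response elements driving luciferase were plated for 4 h, given compound plus 1 nM T3 (final), and incubated 23.5 h at 37 C. ONE-Glo luminescence measured reporter inhibition; CellTiter-Fluor fluorescence tracked cytotoxicity.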

[2] = system: thyroid hormone receptor (rat, GH3 cells); experiment: qHTS assay to identify small molecule agonists of the thyroid receptor (TR) signaling pathway (AID 743066; calls by dose curve)
[3] = molecular target: Estrogen receptor (Homo sapiens) (UniProt P03372); experiment: qHTS assay to identify small molecule antagonists of the estrogen receptor alpha (ER-alpha) signaling pathway (AID 743069; active = well fitted curve in the direction sought with a large enough effect in the signal ratio in the repeat runs, not every such curve was filed as active; the % refers to the signal ratio)
Estrogen receptor (Homo sapiens), sequence (P03372 whole entry, looked up): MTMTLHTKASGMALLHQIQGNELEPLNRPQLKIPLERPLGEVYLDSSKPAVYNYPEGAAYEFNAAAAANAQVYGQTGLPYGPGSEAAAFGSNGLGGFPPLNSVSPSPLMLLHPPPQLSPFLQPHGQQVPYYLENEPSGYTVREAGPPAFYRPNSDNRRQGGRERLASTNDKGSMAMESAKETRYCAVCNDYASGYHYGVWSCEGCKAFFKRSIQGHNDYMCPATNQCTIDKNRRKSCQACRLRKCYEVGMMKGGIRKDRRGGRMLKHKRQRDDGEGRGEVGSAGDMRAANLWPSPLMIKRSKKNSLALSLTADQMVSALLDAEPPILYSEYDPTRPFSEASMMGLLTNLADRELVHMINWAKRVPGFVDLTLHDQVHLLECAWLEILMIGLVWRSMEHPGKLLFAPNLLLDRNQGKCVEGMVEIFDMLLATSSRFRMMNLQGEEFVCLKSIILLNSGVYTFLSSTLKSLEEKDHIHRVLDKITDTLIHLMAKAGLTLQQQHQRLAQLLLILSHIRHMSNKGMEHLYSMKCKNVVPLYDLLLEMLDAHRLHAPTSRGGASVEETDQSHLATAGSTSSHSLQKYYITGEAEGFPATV
In short: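 A 17beta-estradiol challenge was applied right after compound transfer to ER-alpha-UAS-bla HEK293 cells previously kept in charcoal-stripped serum. Plates stood 18 hr at 37C and 5% CO2; fluorescence was read following 2 hr FRET substrate loading at room temperature.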

[4] = qHTS assay to identify small molecule antagonists of the estrogen receptor alpha (ER-alpha) signaling pathway - cell viability counter screen (AID 743074; calls by dose curve;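 also: HEK293 cells carrying ER-alpha-UAS-bla reporter stimulated with 17beta-estradiol; nearly all actives have a fitted effect of over 45% in size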)
[5] = molecular target: Estrogen receptor (Homo sapiens) (UniProt P03372); experiment: qHTS assay to identify small molecule agonists of the estrogen receptor alpha (ER-alpha) signaling pathway (AID 743075; calls by dose curve;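 also: HEK293 GripTite cells with ER-alpha and UAS-driven beta-lactamase reporter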)
[6] = molecular target: Estrogen receptor (Homo sapiens) (UniProt P03372); experiment: qHTS assay to identify small molecule agonists of the estrogen receptor alpha (ER-alpha) signaling pathway using the BG1 cell line (AID 743079); also: nearly all actives have a fitted effect of over 20% in size; also: potency is read from the fitted curve at half-maximal effect
[7] = qHTS assay to identify small molecule antagonists of the estrogen receptor alpha (ER-alpha) signaling pathway using the BG1 cell line (AID 743080; calls by dose curve;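 also: BG1 cells stimulated with 17beta-estradiol alongside compound; series mostly up to about 70 µM; nearly all actives have a fitted effect of over 25% in size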)
In short: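 Luciferase inhibition measured with ONE-Glo after 30 min at RT in BG1Luc4E2 cells given test compounds and 17beta-estradiol for 21.5 h at 37 C; CellTiter-Fluor viability read in the same wells beforehand.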

[8] = qHTS assay to identify small molecule antagonists of the estrogen receptor alpha (ER-alpha) signaling pathway using the BG1 cell line - cell viability counter screen (AID 743081);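 also: compound given together with 17beta-estradiol as the ER stimulus; series mostly up to about 70 µM; nearly all actives have a fitted effect of over 45% in size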
Aromatase (Homo sapiens) = Aromatase (Homo sapiens) (UniProt P11511); experiment: qHTS assay to identify aromatase inhibitors (AID 743083); also: series mostly up to about 70 µM; nearly all actives have a fitted effect of over 55% in size
Aromatase (Homo sapiens), sequence (P11511 whole entry, looked up): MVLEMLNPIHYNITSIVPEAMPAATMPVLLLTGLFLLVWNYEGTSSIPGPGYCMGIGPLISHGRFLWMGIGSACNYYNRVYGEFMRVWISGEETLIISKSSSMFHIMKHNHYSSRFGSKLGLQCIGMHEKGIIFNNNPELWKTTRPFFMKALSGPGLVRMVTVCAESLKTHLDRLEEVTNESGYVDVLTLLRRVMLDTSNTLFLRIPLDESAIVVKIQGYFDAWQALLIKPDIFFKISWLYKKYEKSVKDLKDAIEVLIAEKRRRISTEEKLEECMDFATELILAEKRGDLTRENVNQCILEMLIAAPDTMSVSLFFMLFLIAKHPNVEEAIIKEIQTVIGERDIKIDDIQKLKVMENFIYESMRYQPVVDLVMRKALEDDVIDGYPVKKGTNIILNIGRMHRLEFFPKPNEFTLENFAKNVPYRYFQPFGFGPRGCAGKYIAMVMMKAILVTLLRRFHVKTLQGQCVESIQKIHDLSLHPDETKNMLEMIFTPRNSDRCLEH

[9] = qHTS assay to identify aromatase inhibitors - cell viability counter screen (AID 743084);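 also: cells stimulated with testosterone during compound exposure; nearly all actives have a fitted effect of over 55% in size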
[10] = molecular target: Aryl hydrocarbon receptor (Homo sapiens) (UniProt P35869); experiment: qHTS assay to identify small molecule that activate the aryl hydrocarbon receptor (AhR) signaling pathway (AID 743085); also: nearly all actives have a fitted effect of over 15% in size; also: potency is read from the fitted curve at half-maximal effect;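 as to activation: HG2L7.5c1 human HepG2 liver cells with stably integrated DRE-driven firefly reporter; series mostly up to about 70 µM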
Aryl hydrocarbon receptor (Homo sapiens), sequence (P35869 whole entry, looked up): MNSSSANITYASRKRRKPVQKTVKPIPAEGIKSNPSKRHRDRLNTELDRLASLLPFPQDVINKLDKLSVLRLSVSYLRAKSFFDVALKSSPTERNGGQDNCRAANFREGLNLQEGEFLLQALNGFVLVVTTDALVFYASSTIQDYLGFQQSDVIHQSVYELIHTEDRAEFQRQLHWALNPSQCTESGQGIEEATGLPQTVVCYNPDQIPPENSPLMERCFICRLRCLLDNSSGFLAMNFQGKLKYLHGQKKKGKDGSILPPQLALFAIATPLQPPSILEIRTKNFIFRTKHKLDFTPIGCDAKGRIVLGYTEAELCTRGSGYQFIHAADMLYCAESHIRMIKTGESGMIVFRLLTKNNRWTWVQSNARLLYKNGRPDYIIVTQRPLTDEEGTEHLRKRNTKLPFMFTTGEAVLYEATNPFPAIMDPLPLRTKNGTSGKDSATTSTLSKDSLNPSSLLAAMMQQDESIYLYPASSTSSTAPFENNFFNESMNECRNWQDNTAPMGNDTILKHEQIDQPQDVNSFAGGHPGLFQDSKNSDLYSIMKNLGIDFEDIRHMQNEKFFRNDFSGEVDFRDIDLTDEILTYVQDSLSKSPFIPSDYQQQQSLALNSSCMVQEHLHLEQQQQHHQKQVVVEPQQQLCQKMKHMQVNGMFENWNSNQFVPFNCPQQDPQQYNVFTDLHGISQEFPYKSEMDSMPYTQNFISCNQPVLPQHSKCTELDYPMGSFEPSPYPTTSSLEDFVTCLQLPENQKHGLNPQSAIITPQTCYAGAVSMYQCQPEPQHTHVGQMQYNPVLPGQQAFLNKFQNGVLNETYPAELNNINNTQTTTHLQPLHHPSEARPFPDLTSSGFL
In short: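 HepG2 cells (HG2L7.5c1) stably carrying a firefly luciferase reporter driven by 20 dioxin responsive elements were exposed to compound for 24 h at 37C after a 5 h settling period; luminescence rise (ONE-Glo) indicated activation.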

[11] = molecular target: Peroxisome proliferator-activated receptor gamma (Homo sapiens) (UniProt P37231); experiment: qHTS assay to identify small molecule agonists of the peroxisome proliferator-activated receptor gamma (PPARg) signaling pathway (AID 743094; active = well fitted activation curve with a large enough effect in the signal ratio in the repeat runs, not every such curve was filed as active; the % refers to the signal ratio)
Peroxisome proliferator-activated receptor gamma (Homo sapiens), sequence (P37231 whole entry, looked up): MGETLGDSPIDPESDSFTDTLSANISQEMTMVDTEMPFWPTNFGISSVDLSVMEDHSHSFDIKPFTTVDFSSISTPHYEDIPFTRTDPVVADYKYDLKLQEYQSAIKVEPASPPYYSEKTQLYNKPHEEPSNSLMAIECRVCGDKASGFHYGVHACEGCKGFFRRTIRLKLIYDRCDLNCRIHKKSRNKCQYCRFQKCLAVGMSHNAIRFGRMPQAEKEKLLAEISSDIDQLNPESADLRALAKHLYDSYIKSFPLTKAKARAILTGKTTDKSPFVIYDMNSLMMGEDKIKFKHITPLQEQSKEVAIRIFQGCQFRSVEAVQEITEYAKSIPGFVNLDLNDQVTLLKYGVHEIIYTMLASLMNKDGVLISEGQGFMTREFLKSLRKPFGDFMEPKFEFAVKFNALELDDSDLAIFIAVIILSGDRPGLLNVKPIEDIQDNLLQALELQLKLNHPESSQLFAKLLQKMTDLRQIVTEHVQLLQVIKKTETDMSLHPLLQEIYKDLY
In short: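 Agonism was assessed in a beta-lactamase reporter system, HEK293H cells with a stably integrated UAS-bla construct under PPARg control; the 17 h treatment at 37C preceded a 1 h room-temperature FRET substrate read.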

[12] = molecular target: Peroxisome proliferator-activated receptor gamma (Homo sapiens) (UniProt P37231); experiment: qHTS assay to identify small molecule antagonists of the peroxisome proliferator-activated receptor gamma (PPARg) signaling pathway (AID 743191; calls by dose curve; also: series mostly up to about 63 µM; nearly all actives have a fitted effect of over 30% in size)
In short: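 GeneBLAzer PPARg UAS-bla HEK293H cells carrying a UAS-driven beta-lactamase reporter were plated at 3000 cells/well, preincubated 5 h at 37C, then given compound for 17 h at 37C; LiveBLAzer B/G FRET substrate was read after 1 h at room temperature.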

[13] = qHTS assay to identify small molecule antagonists of the peroxisome proliferator-activated receptor gamma (PPARg) signaling pathway - cell viability counter screen (AID 743194); also: nearly all actives have a fitted effect of over 55% in size
In short: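 PPARg-UAS-bla HEK293H cells were plated, rested 5 h at 37 C, then treated with compounds plus rosiglitazone (50 nM final) for 17 h at 37 C; viability was then read by CellTiter-Glo luminescence after 30 min at room temperature.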

[14] = qHTS assay for small molecule agonists of the antioxidant response element (ARE) signaling pathway (AID 743202; active = well fitted activation curve with a large enough effect in the signal ratio in the repeat runs, not every such curve was filed as active; the % refers to the signal ratio)
In short: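 Following a 16 h, 37 C exposure of reporter HepG2 cells (ARE-driven beta-lactamase, 2,000 cells/well) to compounds, FRET substrate was applied for 2 h at room temperature and fluorescence intensity recorded.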

[15] = qHTS assay for small molecule agonists of the antioxidant response element (ARE) signaling pathway - cell viability counter screen (AID 743203; calls by dose curve; also: nearly all actives have a fitted effect of over 55% in size)
In short: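 ATP content via CellTiter-Glo luminescence served as the viability measure. Cells: ARE-bla HepG2, 2,000 per well. Exposure: 16 hrs, 37C/5% CO2.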

[16] = qHTS assay for small molecule activators of the heat shock response signaling pathway - cell viability counter screen (AID 743209); also: nearly all actives have a fitted effect of over 50% in size
In short: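 Compounds dissolved in DMSO were added to overnight-plated HSE-bla HeLa cells and left 5 h at 37 C. Cell viability was quantified by luminescence using CellTiter-Glo.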

[17] = qHTS assay for small molecule activators of the heat shock response signaling pathway (AID 743210; active = well fitted activation curve with a large enough effect in the signal ratio in the repeat runs, with a control signal flat, not every such curve was filed as active; the % refers to the signal ratio; also: series mostly up to about 63 µM)
In short: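 Heat shock element–beta-lactamase HeLa reporter cells; qHTS with compounds for 5 h at 37 C; detection by FRET substrate fluorescence after 2.5 h at RT.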

[18] = qHTS assay to identify small molecule that activate the aryl hydrocarbon receptor (AhR) signaling pathway - cell viability counter screen (AID 743086);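 also: HepG2 liver cells carrying the AhR DRE luciferase reporter; series mostly up to about 70 µM; nearly all actives have a fitted effect of over 45% in size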
In short: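 HepG2-AhR-luc (HG2L7.5c1) cells, 4000/well, were preincubated 5 h at 37C, exposed to compound in qHTS format for 24 hr at 37C, then given CellTiter-Fluor for 30 min; viability was read as fluorescence in the reporter wells.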
% is scaled to controls: 0 for no effect and ±100 for the full control effect.

CC(C)(C)N(CCO)CCO
inactive: Potency [1] | Potency [2] | Potency [3] | outcome [4] | Potency [5] | Potency [6] | Potency [7] | outcome [8] | Potency (Aromatase (Homo sapiens)) | Potency [9] | Potency [10] | outcome [11] | outcome [12] | Potency [13] | Potency [14] | outcome [15] | outcome [16] | outcome [17]

CCn1cc(C(=O)O)c(=O)c2cc(F)c(N3CCN(C)CC3)cc21
inactive: Potency [1] | Potency [2] | outcome [4] | Potency [5] | Potency [6] | Potency [7] | outcome [8] | Potency (Aromatase (Homo sapiens)) | Potency [9] | Potency [10] | Potency [18] | outcome [11] | outcome [12] | Potency [13] | Potency [14] | outcome [15] | outcome [16] | outcome [17]

NCCN1CCNC1=O
inactive: Potency [1] | Potency [2] | Potency [3] | outcome [4] | Potency [5] | Potency [6] | Potency [7] | outcome [8] | Potency (Aromatase (Homo sapiens)) | Potency [9] | Potency [10] | Potency [18] | outcome [11] | outcome [12] | Potency [14] | outcome [15] | outcome [16] | outcome [17]

Cn1ccc2cc3c(cc21)CCN3C(=O)Nc1cccnc1
active: Potency [6] 5.31 µM | Potency [10] 0.335 µM
inactive: Potency [1] | Potency [2] | outcome [4] | outcome [8] | Potency (Aromatase (Homo sapiens)) | Potency [9] | Potency [18] | outcome [11] | Potency [13] | Potency [14] | outcome [15] | outcome [16] | outcome [17]

CC(C)=CC(=O)O
inactive: Potency [1] | Potency [2] | Potency [3] | outcome [4] | Potency [5] | Potency [7] | outcome [8] | Potency (Aromatase (Homo sapiens)) | Potency [9] | Potency [18] | outcome [11] | outcome [12] | Potency [13] | Potency [14] | outcome [15] | outcome [16] | outcome [17]
active: Potency [6] 54.5 µM

CCCC=O
inactive: Potency [1] | Potency [2] | outcome [4] | outcome [8] | Potency (Aromatase (Homo sapiens)) | Potency [9] | Potency [10] | Potency [18] | outcome [11] | outcome [12] | Potency [13] | Potency [14] | outcome [15] | outcome [16] | outcome [17]

CC(C)COC(=O)C(C)C
inactive: Potency [1] | Potency [2] | Potency [3] | outcome [4] | Potency [5] | Potency [6] | Potency [7] | outcome [8] | Potency (Aromatase (Homo sapiens)) | Potency [9] | Potency [10] | Potency [18] | outcome [11] | Potency [13] | Potency [14] | outcome [15] | outcome [16] | outcome [17]

CCCC(C)CO (stereo unspecified)
inactive: Potency [1] | Potency [2] | outcome [4] | outcome [8] | Potency (Aromatase (Homo sapiens)) | Potency [9] | Potency [10] | Potency [18] | outcome [11] | Potency [13] | Potency [14] | outcome [15] | outcome [17]

CC1=CCC2C(C1)C2(C)C (stereo unspecified)
inactive: Potency [1] | Potency [2] | Potency [3] | outcome [4] | Potency [5] | Potency [6] | Potency [7] | outcome [8] | Potency (Aromatase (Homo sapiens)) | Potency [9] | Potency [10] | Potency [18] | outcome [11] | Potency [13] | outcome [15] | outcome [16]

CC/C=C\C#N
inactive: Potency [1] | Potency [2] | Potency [3] | outcome [4] | Potency [5] | Potency [6] | Potency [7] | outcome [8] | Potency (Aromatase (Homo sapiens)) | Potency [9] | Potency [10] | outcome [11] | Potency [13] | Potency [14] | outcome [15] | outcome [16] | outcome [17]

CCO[Si](CCCN=C=O)(OCC)OCC
inactive: Potency [1] | Potency [2] | Potency [3] | Potency [5] | Potency [6] | Potency [7] | outcome [8] | Potency (Aromatase (Homo sapiens)) | Potency [9] | Potency [10] | Potency [18] | outcome [11] | outcome [12] | Potency [13] | outcome [15] | outcome [16] | outcome [17]

O=C1OC(=O)c2cc([N+](=O)[O-])ccc21
inactive: Potency [1] | Potency [2] | Potency [3] | outcome [4] | Potency [5] | Potency [6] | Potency [7] | outcome [8] | Potency (Aromatase (Homo sapiens)) | Potency [9] | Potency [10] | Potency [18] | outcome [11] | outcome [12] | outcome [15] | outcome [16] | outcome [17]

CCCCCCOC(=O)CC(CC(=O)OCCCCCC)(OC(=O)CCC)C(=O)OCCCCCC
inactive: Potency [1] | Potency [2] | Potency [3] | outcome [4] | Potency [5] | Potency [6] | Potency [7] | outcome [8] | Potency (Aromatase (Homo sapiens)) | Potency [9] | Potency [10] | outcome [11] | Potency [14] | outcome [15] | outcome [16] | outcome [17]

NC(=S)Nc1cccc2ccccc12
inactive: activity, negative = inhibition [1] -4.6% [at 8.44 µM] | activation [2] 0.336% [at 8.08 µM] | activity, negative = cytotoxicity [4] 13.6% [at 6.72 µM] | activity change, negative = cytotoxicity [8] -0.944% [at 8.47 µM] | activity, negative = inhibition (Aromatase (Homo sapiens)) 16.7% [at 8.47 µM] | activity change, negative = cytotoxicity [9] 1.26% [at 8.47 µM] | activation [10] 0.499% [at 8.47 µM] | viability change, negative = cytotoxic [18] 1.55% [at 8.47 µM] | activation [11] -10.4% [at 7.08 µM] | activity change, negative = cytotoxicity [13] 9.83% [at 5.95 µM] | activation [14] -5.35% [at 8.36 µM] | activity change, negative = cytotoxicity [16] -5.69% [at 5.95 µM]

COC[C@H](c1ccc(C(F)(F)F)cc1)N1CCN(C2(C)CCN(C(=O)c3c(C)ncnc3C)CC2)C[C@H]1C
inactive: Potency [1] | Potency [2] | Potency [3] | outcome [4] | Potency [5] | Potency [6] | Potency [7] | Potency [9] | Potency [10] | Potency [18] | outcome [11] | Potency [13] | outcome [15] | outcome [16] | outcome [17]

CN(C)C(=O)Nc1ccccc1
inactive: Potency [1] | Potency [2] | Potency [3] | outcome [4] | Potency [5] | Potency [6] | Potency [7] | outcome [8] | Potency (Aromatase (Homo sapiens)) | Potency [9] | Potency [10] | Potency [18] | outcome [11] | Potency [13] | Potency [14] | outcome [15] | outcome [16] | outcome [17]
